The list is not random: actives were taken first. Their share in the collection is about 4.2%.
Integrin act MD: integrin-mediated muscular dystrophy alleviation activation; alpha7betagal myoblasts, beta-gal FDG fluorescence, 48 h; Potency, µM (doses to about 38.3 µM), without a hit: top-dose activation, most hits filed as activators; 350,000 tested, 0.064% active; AID 624291;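 note: 100% = response of the positive control SU9516; nearly all actives have a fitted effect of over 60% in size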
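alpha7betagal+/- myoblasts (passage 13, 250/well) treated 48 h at 37C with compounds at 1:260 dilution of DMSO stock. Lysed, then beta-galactosidase activity read as FDG fluorescence (ex 480/em 540) after 30 min, with pre-read for autofluorescence.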
MCF10A rereplic: induces DNA re-replication in MCF 10a normal breast cells | AID 624296 | MCF 10A DNA re-replication, Hoechst nuclear intensity, 48 h | 350,000 tested, 2.9% active | Potency, µM (series often up to 46.1 µM), inactives show top-dose activity, positive = re-replication, most hits filed as activators; note: % of control where 0% means no effect; nearly all actives have a fitted effect of over 50% in size
A-T KAP1 phos: potential ataxia-telangiectasia treatments restoring KAP-1 phosphorylation. F2112 A-T fibroblasts, KAP-1 phosphorylation AlphaLISA; neocarzinostatin DNA damage 30 min before lysis. Potency, µM (titrated, usually from 57.5 µM), inactives show top-dose activation, usual class: activators. 320,000 tested, 0.19% active; note: % of control where 0% means no effect; nearly all actives have a fitted effect of over 45% in size
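hTERT-immortalized A-T patient fibroblasts (F2112), 500 cells/well in OPTI-MEM, 1% FBS, got compounds for 60 min, then NCS for 30 min at 37C. Lysates were then assayed for phospho-KAP-1 by AlphaLISA (anti-pKAP1 donor, anti-KAP1 acceptor beads), 6 hr at 25C.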
Mito fusion yeast: inhibitors of mitochondrial division or activators of mitochondrial fusion; S. cerevisiae fusion-defective mutant growth rescue, CellTiterGlo 48 h; Potency, µM (titrated, usually from 46.1 µM), for inactives: top-dose growth rescue (activation), actives largely listed as activators; 320,000 tested, 0.23% active; note: % of control where 0% means no effect; nearly all actives have a fitted effect of over 45% in size
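Luminescent cell viability in 1536-well qHTS format served as the measure of rescued growth in ts fusion-mutant S. cerevisiae cultured on non-fermentable YPEG for 48 hours at 37C.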
SW480 rereplic: DNA re-replication induction in SW480 cells | Potency, µM (highest dose often 46.1 µM), without a hit: at the top dose re-replication activation, hits mostly activators | 340,000 tested, 1.8% active | SW480 DNA re-replication, Hoechst DNA content imaging, 48 h; note: % of control where 0% means no effect; nearly all actives have a fitted effect of over 55% in size
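Compounds, transferred as 23 nL by pin tool, were incubated with cells for 48 hr; DNA content per nucleus was then quantified by Hoechst staining and fluorescence plate imaging.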
* = called active by the depositor; u = inconclusive; x = no result given; [ ] = another dose, or the depositor's remark. Calls come from the whole dose curve; as a rule, active = well fitted activation curve with a large enough effect; inconclusive = small, poorly fitted or top-dose-only effect; inactive = no such curve, though single readings can be large or run the other way. Potency is the fitted concentration of half-maximal effect.

SMILES	Integrin act MD	MCF10A rereplic	A-T KAP1 phos	Mito fusion yeast	SW480 rereplic
CCOc1ccc(OCC)c(NC(=O)CN2CCN(c3cccc(C)c3)C(C)C2)c1 (stereo not drawn)	-19%	15µM*	13%	13%	u
COc1ccc(Cl)cc1NC(=O)CN1C(=O)C(=O)N(C2CCCC2)C1=O	5%	x	x	x	x
Cc1[nH]n(-c2ccccc2)c(=O)c1C(C[N+](=O)[O-])c1ccc(Br)cc1 (stereo not drawn)	-34%	3.3µM*	2%	-3%	u
C=CCc1ccccc1OCC(O)CN1CCOCC1 (stereo not drawn)	-9%	9%	x	x	12µM*
CCOCCCN(C(=O)Cn1nnc(-c2ccc(C)o2)n1)C(C(=O)NC1CCCC1)c1ccc(C)o1 (stereo not drawn)	-32%	-1%	5%	-2%	12%
CCn1nc(NC(=O)c2cccs2)c2cc3ccccc3nc21	24%	18µM*	1%	8%	15µM*
COc1ccc(/C=C2\N=C(c3ccccc3Cl)NC2=O)cc1	-22%	13µM*	-3%	1%	10µM*
Cc1ccc(S(=O)(=O)CCC(=O)OCC(=O)NCCc2ccccc2)cc1	0%	u	2%	-4%	-300%
C/C(CC(=O)Nc1ccc(OCc2ccccc2)cc1)=N\NC(=O)C(=O)Nc1cccc(C)c1	-43%	15µM*	4%	21%	-60%
Cc1ccc(CN(C)S(=O)(=O)c2c(C)noc2/C=C/N(C)C)cc1	3%	u	u	12%	-1%
Cc1ccc(-n2c(-c3cccc(C)c3)n[nH]c2=S)cc1	-4%	21µM*	-5%	6%	u
O=c1cc2c(nn1Cc1ccccc1Cl)-c1ccccc1CC2	-11%	10%	6%	20µM*	2%
N#Cc1nc(COc2ccccc2F)oc1NCCc1ccccc1	1%	23µM*	2%	21%	5%
CCOC(=O)C(C)(C)N(Cc1cccc(C)c1)S(=O)(=O)c1cccc([N+](=O)[O-])c1	1%	5%	3%	3%	-4%
COc1ccc(C(=O)/C=C2\C(=O)Nc3ccc(Br)cc32)cc1	-51%	7.3µM*	x	x	u
COc1ccc(-c2cc(C(F)(F)F)nc(S(C)(=O)=O)n2)cc1	-68%	u	x	10%	11%
CCc1nnc(SCC(=O)NCCC2=CCCCC2)nc1CC	15%	-1%	-3%	-34%	-6%
CC(C)(C)C1=NN(c2ccc([N+](=O)[O-])cc2)C(c2ccccc2)C1 (stereo not drawn)	7%	19%	1%	5%	7%
CCN(CC)S(=O)(=O)c1ccc(C(=O)OC2CCCCC2CN(C)C)cc1 (stereo not drawn)	20%	0.1µM*	-8%	-4%	u
O=C1c2ccccc2C(=O)c2c1cccc2N1CCCC1	1%	-1%	-14%	19%	-19%
Cc1ccc(NC(=O)C2CCN(S(C)(=O)=O)CC2)c(C)c1	21%	4.1µM*	-2%	-1%	-42%
Cc1ccc(CNC(=O)Cc2ccc(-c3ccccc3)cc2)cc1	-3%	u	3%	0%	1.2µM*
CC(C)OC(=O)c1cc2c(ccn2C)n1CC(=O)N(Cc1ccccc1)c1ccccc1	-45%	18µM*	6%	10%	u
CCC1=Nc2cc(C(=O)O)ccc2Sc2ccccc21	15%	2%	4%	11%	-3%
COc1ccc(N2CCN(C(=O)c3ccc(Cn4c(=S)[nH]c5ccc(N6CCOCC6)cc5c4=O)cc3)CC2)cc1	14%	u	2%	10%	-7%
SMILES	Integrin act MD	MCF10A rereplic	A-T KAP1 phos	Mito fusion yeast	SW480 rereplic
O=C(CN1C(=O)c2cccc([N+](=O)[O-])c2C1=O)OCC(=O)N1CCCCC1	3%	-1%	-4%	1%	-1%
Cc1ccc(Cn2c(/C=C/c3ccco3)nc3ccccc32)cc1	-20%	-2%	4%	u	-9%
COc1ccc(C(=O)Cc2cc(OC)c(OC)cc2[N+](=O)[O-])cc1	14%	-3%	5%	-2%	0%
O=C(CSc1nnc2ncccn12)Nc1cccc2ccccc12	14%	2%	-1%	-8%	2%
CCOc1ccc(OCC)c(NC(=O)CN2CCN(c3cccc(C)c3)CC2)c1	-38%	u	0%	5%	u
Cc1cccc(S(=O)(=O)c2c(N)n(/N=C/c3ccccc3)c3nc4ccccc4nc23)c1	19%	16%	-1%	0%	12%
O=[N+]([O-])c1ccc(OCc2n[nH]c(=S)n2-c2ccccc2)cc1	-18%	u	7%	-5%	-7%
Cc1cccc(-n2c(=S)[nH]c3nc4c(cc3c2=O)COC(C)(C)C4)c1	14%	u	7%	-11%	-23%
Cc1ccc(SCCNC(=O)/C=C/c2ccc([N+](=O)[O-])cc2)cc1	-8%	u	-7%	16µM*	-1%
COCCNC(=O)/C(C#N)=C/c1cc(Br)c(O)c(OC)c1	-6%	-4%	-15%	-1%	3%
O=C(O)c1cc(S(=O)(=O)NC23CC4CC(CC(C4)C2)C3)ccc1Cl	-34%	-1%	-37%	-8%	6%
CCCCNc1c(-c2ccc(SC(C)CC)c(OC)c2)nc2ccc(Cl)cn12 (stereo not drawn)	2%	23µM*	4%	x	21µM*
OC(Cn1cncn1)(c1ccc(F)cc1)c1ccc(Cl)cc1 (stereo not drawn)	-21%	0%	0%	7.1µM*	-14%
O=C1c2cccc3cccc(c23)N1Cc1cccc(F)c1	-41%	26µM*	10%	18%	u
CCOC(=O)/C=C/C(=O)Nc1cc(S(=O)(=O)Nc2ccc(OC)cc2)ccc1N1CCOCC1	-55%	u	9%	-13%	16µM*
Cc1ccc(S(=O)(=O)c2ncccc2[N+](=O)[O-])cc1	-9%	5.8µM*	-2%	-67%	12µM*
CC(/C=C/c1ccco1)=N\NC(=O)COc1ccc(C)c(C)c1	6%	-1%	1%[11.5 µM]	16%	-4%
N#Cc1c(-c2ccccc2)nc(SCc2cccc(Cl)c2)[nH]c1=O	23%	u	4%	8%	-5%
CC(=O)Nc1ccc(S(=O)(=O)NCCOc2ccc(Cl)cc2C)cc1	-25%	-12%	-3%	-1%	5%
Cn1c(SCc2c(F)cccc2Cl)nnc1-c1cccs1	3%	6.5µM*	0%	7%	u
O=[N+]([O-])c1ccc(N/N=C/c2c[nH]c3ccccc23)c(S(=O)(=O)Nc2ccc(Cl)cc2)c1	10%	u	1%	6%	21µM*
